Molecules are shown by their SMILES. Activity calls are given as the source filed them.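 How the source made its calls: active means growth inhibition above 50% at the single 2 µM test dose, taken to imply half-maximal potency below 2 µM; inactive means the rest.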

This experiment is described as follows: antimalarial activity against Dd2 strain (AID 2302).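 Further: 0% = DMSO untreated growth and 100% = chloroquine plus artemisinin killed control.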 To be noted: P. falciparum Dd2 in RBCs, LDH growth readout, 72 h; at 2 µM; active compounds read high.
Consider `Cc1ccccc1C1CCN(C2CCC(NC(=O)/C=C/c3ccc(C(F)(F)F)cc3)CC2)CC1` (stereo not given), for which the growth inhibition is 19% (inactive).

For `Cc1ccoc1C(=O)Nc1ccc(-c2cccc(-c3nc4c(C)cccc4[nH]3)c2)cc1`, the growth inhibition was 69% (active). Consider `CCCNCc1ccc(-c2ccc(CN(C(=O)c3nn(-c4ccccc4)nc3C)C(C)CN(C)C)cc2)nc1` (stereo not given), for which the growth inhibition was 95% (active). As for `O=C(Cn1c(CCc2cccc(F)c2F)nc(=O)c2ccccc21)N(Cc1ccc(-c2ccc(C(F)(F)F)cc2)cc1)C1CCN(C2=NCCS2)CC1`, the figure is 85% (active). With `COc1cc2nc(NCCc3ccccc3)nc(NCc3nccs3)c2cc1OC`, the growth inhibition is 93% (active). Regarding `COc1ccc(-c2ccc(NC(=O)c3cccc(C#N)c3)cc2)cc1CN1CCN(C)CC1`, the growth inhibition is 59% (active). In the case of `O=C(/C=C/c1cccc2c1OCO2)Nc1ccnc2ccncc12`, the growth inhibition is 35% (inactive). For the molecule `Cc1cc(N2CCN(C)CC2)nc2ccc(NC(=O)Cc3cccc(C(F)(F)F)c3)cc12`, the growth inhibition is 51% (active). As for `Nc1nc(N)c2c(ccc3nn(Cc4cccnc4)cc32)n1`, the growth inhibition was 0% (inactive).

On to `COc1ccc(-c2ccc(NC(=O)c3cccc(C#N)c3)cc2)cc1CN1CCCC(C(N)=O)C1` (stereo not given), for which the growth inhibition was 44% (inactive). On to `Cc1cc2nc(-c3ccc(C(=O)NCc4ccc(Cl)c(Cl)c4)cc3)[nH]c2cc1C`, for which the growth inhibition was 83% (active).

In the case of `O=C(Nc1cccc(Cl)c1Cl)N[C@H]1CCN(CCCCCNC(=O)[C@@H]2C[C@H]2c2ccc(Cl)c(Cl)c2)C1`, the growth inhibition is -7% (inactive). For `O=C(Nc1ccc(CC(=O)N2CCc3cc(Cl)c(N4CCN(C/C=C/c5ccccc5)CC4)cc32)cc1)Nc1cccc([N+](=O)[O-])c1`, the growth inhibition is 27% (inactive).

For `NC1CCCN(Cc2ccc(-c3cccc(-c4nc5ccccc5[nH]4)c3)cc2)C1` (stereo not given), the growth inhibition is 26% (inactive). With `O=C(Nc1cccc(Cl)c1N1CCOCC1)C(Cl)(Cl)Cl`, the growth inhibition is 95% (active). As for `O=S(=O)(c1cccc(F)c1)c1ccc(Nc2ncnc3cc(Br)sc23)cc1Cl`, the figure is 11% (inactive). Consider `CCOC(=O)c1ccc(NC(=O)Nc2ccc(-c3ccc(-c4nc5ccccc5[nH]4)cc3)cc2)cc1`, for which the growth inhibition is 100% (active).

Turning to `Cc1[nH]c(C)c(-c2ccc(-c3ccccc3F)nc2)c(=O)c1Br`, the growth inhibition was 97% (active).

Consider `CCOc1cc(C(=O)NCCCN2CCN(c3cccc(Cl)c3)CC2)ccc1-c1nc2cc(Cl)c(F)cc2[nH]1`, for which the growth inhibition was 19% (inactive). `CC(C)CCN1CCC(Oc2ccc(NC(=O)c3ccco3)cc2Cl)CC1`: the growth inhibition is 93% (active). For the molecule `Cc1ccc(Nc2ccnc(Nc3ccc(F)c(Cl)c3)n2)cc1O`, the growth inhibition is 52% (active). On to `CCOc1c(CCNCCCCNCCc2ccc3ccccc3c2OCC)ccc2ccccc12`, for which the growth inhibition was 87% (active).

Turning to `CC(=O)Oc1cc(C)ccc1C1CCN(CCCCNC(=O)c2ccc(NC(=O)c3ccc(Cl)cc3)cc2)CC1`, the growth inhibition was 57% (active). On to `Cc1cc(C)c2[nH]cc(C(=O)O)c(=O)c2c1`, for which the growth inhibition was 60% (active). As for `CN1CCC(Oc2ccc(CN3CC[C@H](NC(=O)c4ccc(F)c(F)c4)C3)c3ccccc23)C1` (stereo not given in full), the figure is 27% (inactive); as for `CC(C)Nc1cc(C(=O)N[C@@H](Cc2ccccc2)[C@H](O)CNC(C)(C)c2cccc(C(F)(F)F)c2)cc(N2CCCCS2(=O)=O)c1`, 98% (active). As for `COc1ccc2c(NN=Cc3ccccn3)ccnc2c1`, the growth inhibition was 96% (active). `O=C(Nc1ccc(-c2csc3nccn23)cc1)c1ccc(Cl)cc1`: the growth inhibition was 50% (active). As to `CCOCCCNc1ncc(-c2ccsc2)c(-c2nc(C)cs2)n1`, the growth inhibition is 83% (active). For `CCc1c(CCNCCCCCCNCCc2ccccc2)ccc(OC)c1OC`, the growth inhibition was 3% (inactive). For `Nc1nc(N)c2c3c(cnc2n1)CCCC3` the value was -4% (inactive); for `Cc1nc2ccc([N+](=O)[O-])cc2c(=O)n1OCc1ccccc1`, -1% (inactive); for `OCC(c1ccccc1)n1c(COc2ccc(Cl)cc2)nc2c(OCCCN3CCCCC3)cccc21` (stereo not given), 68% (active). For the molecule `COc1ccc2nccc([C@@H](O)CN3CCC(NCc4nc5c([N+](=O)[O-])cccc5[nH]4)CC3)c2c1`, the growth inhibition is 84% (active).

As for `CCC1(CC)N=C(N)N=C(N)C1c1ccc(Cl)c(Cl)c1` (stereo not given), the growth inhibition is 20% (inactive).

`COc1c(C2CCN(CCCCNC(=O)c3ccc(-c4ccc(Cl)cc4)cc3)CC2)ccc2c1C(C)(C)CCC2(C)C`: the growth inhibition was 42% (inactive). As to `CCOC(=O)c1cccc(NC(=O)Nc2cc(C)nc3ccccc23)c1`, the growth inhibition is 90% (active). As for `O=C(Nc1ccc([N+](=O)[O-])cc1)Nc1nc2ccc(Cl)cc2s1`, the figure is 33% (inactive); as for `COc1ccccc1N1CCN(Cc2c(NC(C)=O)sc(C)c2C)CC1`, 80% (active); as for `COc1ccc(C=NNc2nc3ccccc3[nH]2)cc1O`, 13% (inactive).

For the origin of these results see PubChem BioAssay.
